Assay results from PubChem BioAssay AID1159580 (chemical genetic matrix, 2015).
The whole screen tested about 5,500 compounds, of which about 2,000 (36%) were called active. Not shown: some 18% with an inconclusive outcome. Cut-off read from the data, not from the text of the source: active = normalized growth mostly below about 0.91 (no sharp cut-off); inconclusive = no clear call, values can overlap the other calls; inactive = mostly above about 0.92. Some of the results follow.

Experiment: chemical genetic growth profiling, strain panel (AID 1159580);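 note: tested at 20 µM; growth read once vehicle control cultures reached saturation at 30 °C; 1 = growth at the plate median or of vehicle wells; lower values mean less growth of the strain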
Conditions: S. cerevisiae deletion strains, growth OD
[1] = locus YAL040C, strain CLN3, stronger effect = lower value
[2] = locus YCL061C, strain MRC1 (second series), stronger effect = lower value
[3] = locus YDR150W, strain NUM1, stronger effect = lower value
[4] = locus YDR363W, strain ESC2, stronger effect = lower value
[5] = locus YER002W, strain NOP16, stronger effect = lower value
[6] = locus YGR078C, strain PAC10, stronger effect = lower value
[7] = locus YMR307W, strain GAS1, stronger effect = lower value
[8] = locus YNL153C, strain GIM3, stronger effect = lower value
[9] = locus YNL175C, strain NOP13, stronger effect = lower value
[10] = locus YNL197C, strain WHI3, stronger effect = lower value
[11] = locus YNL224C, strain SQS1, stronger effect = lower value
[12] = locus YOR083W, strain WHI5 (second series), stronger effect = lower value
[13] = locus YPL055C, strain LGE1, stronger effect = lower value

Measured: normalized growth

CCCn1cnc2c1c(=O)n(CCCCC(C)=O)c(=O)n2C
inactive: locus YAL013W, strain DEP1, stronger effect = lower value 1.01 | [1] 0.997 | [2] 1.01 | [3] 1.01 | [4] 0.961 | [5] 1.02 | [6] 1.01 | locus YJR075W, strain HOC1, stronger effect = lower value 1.02 | [7] 1.01 | [8] 1.04 | [9] 1.01 | [10] 0.996 | [11] 1.01 | [12] 1.01 | [13] 1.02 | locus YPL241C, strain CIN2, stronger effect = lower value 1.01

COC[C@H]1OC(=O)c2coc3c2[C@@]1(C)C1=C(C3=O)C2CCC(=O)[C@@]2(C)C[C@H]1OC(C)=O (some centres undefined)
active: [1] 0.0731 | [2] 0.141 | [3] 0.136 | [4] 0.206 | [5] 0.0648 | locus YGR229C, strain SMI1, stronger effect = lower value 0.0613 | locus YMR263W, strain SAP30, stronger effect = lower value 0.0519 | [7] 0.0665 | locus YNL128W, strain TEP1, stronger effect = lower value 0.143 | [8] 0.101 | [10] 0.0727 | [11] 0.0711 | locus YNL322C, strain KRE1, stronger effect = lower value 0.33 | [12] 0.359 | [13] 0.119
inactive: [6] 0.994 | [9] 1

CC1SC(c2cccnc2)N(c2ccc(F)cc2F)C1=O (centres undefined)
inactive: locus YAR019C, strain CDC15, stronger effect = lower value 1 | locus YBL105C, strain PKC1, stronger effect = lower value 0.987 | locus YBR135W, strain CKS1, stronger effect = lower value 0.982 | locus YBR136W, strain MEC1, stronger effect = lower value 0.99 | locus YBR160W, strain CDC28, stronger effect = lower value 0.983 | locus YDL017W, strain CDC7, stronger effect = lower value 0.985 | locus YDL028C, strain MPS1, stronger effect = lower value 0.994 | locus YDL101C, strain DUN1, stronger effect = lower value 0.985 | locus YDL108W, strain KIN28, stronger effect = lower value 1 | locus YDL132W, strain cdc53, stronger effect = lower value 0.981 | locus YDL214C, strain PRR2, stronger effect = lower value 1.01 | locus YDR052C, strain DBF4, stronger effect = lower value 0.981 | locus YDR054C, strain cdc34, stronger effect = lower value 0.981 | locus YDR226W, strain ADK1, stronger effect = lower value 0.974 | locus YDR477W, strain SNF1, stronger effect = lower value 0.981 | locus YER123W, strain YCK3, stronger effect = lower value 0.942 | locus YER133W, strain GLC7, stronger effect = lower value 0.99 | locus YFL009W, strain cdc4, stronger effect = lower value 0.981 | locus YFL029C, strain CAK1, stronger effect = lower value 0.997 | locus YFR003C, strain YPI1, stronger effect = lower value 0.991 | locus YFR019W, strain FAB1, stronger effect = lower value 0.933 | locus YFR028C, strain CDC14, stronger effect = lower value 0.979 | locus YGR040W, strain KSS1, stronger effect = lower value 0.974 | locus YGR052W, strain FMP48, stronger effect = lower value 0.931 | locus YGR092W, strain DBF2, stronger effect = lower value 0.965 | locus YHR030C, strain SLT2, stronger effect = lower value 1.01 | locus YHR079C, strain IRE1, stronger effect = lower value 0.972 | locus YHR082C, strain KSP1, stronger effect = lower value 0.925 | locus YHR205W, strain SCH9, stronger effect = lower value 1 | locus YIL147C, strain SLN1, stronger effect = lower value 0.992 | locus YJL095W, strain BCK1, stronger effect = lower value 0.946 | locus YJL128C, strain PBS2, stronger effect = lower value 0.988 | locus YJL157C, strain FAR1, stronger effect = lower value 1 | locus YJR016C, strain ILV3, stronger effect = lower value 0.986 | locus YJR066W, strain TOR1 (second series), stronger effect = lower value 0.966 | locus YJR066W, strain TOR1, stronger effect = lower value 0.82 | locus YKL048C, strain ELM1, stronger effect = lower value 1 | locus YKL067W, strain YNK1, stronger effect = lower value 1.02 | locus YKL101W, strain HSL1, stronger effect = lower value 1.02 | locus YKL193C, strain SDS22, stronger effect = lower value 0.973 | locus YKL203C, strain TOR2, stronger effect = lower value 0.965 | locus YLR113W, strain HOG1, stronger effect = lower value 0.957 | locus YLR133W, strain CKI1, stronger effect = lower value 1.01 | locus YLR403W, strain SFP1, stronger effect = lower value 0.976 | locus YML070W, strain DAK1, stronger effect = lower value 1.02 | locus YMR001C, strain CDC5, stronger effect = lower value 0.984 | locus YMR205C, strain PFK2 (second series), stronger effect = lower value 1.02 | locus YMR277W, strain FCP1, stronger effect = lower value 0.978 | locus YNL006W, strain LST8, stronger effect = lower value 0.986 | locus YNL020C, strain ARK1, stronger effect = lower value 1.01 | locus YNL161W, strain CBK1, stronger effect = lower value 0.976 | locus YNL183C, strain NPR1, stronger effect = lower value 0.968 | locus YNL207W, strain RIO2, stronger effect = lower value 0.975 | locus YNL222W, strain SSU72, stronger effect = lower value 0.983 | locus YNL307C, strain MCK1 (second series), stronger effect = lower value 1 | locus YOL078W, strain AVO1, stronger effect = lower value 0.976 | locus YOL136C, strain PFK27, stronger effect = lower value 1.03 | locus YOR061W, strain CKA2, stronger effect = lower value 0.995 | locus YOR119C, strain RIO1, stronger effect = lower value 0.833 | locus YOR231W, strain MKK1, stronger effect = lower value 0.936 | locus YOR329C, strain SCD5, stronger effect = lower value 0.979 | locus YPL031C, strain PHO85, stronger effect = lower value 0.981 | locus YPL153C, strain RAD53, stronger effect = lower value 0.968 | locus YPL204W, strain HRR25, stronger effect = lower value 0.972 | locus YPL209C, strain IPL1, stronger effect = lower value 0.979 | locus YPL256C, strain CLN2, stronger effect = lower value 0.954 | locus YPR025C, strain CCL1, stronger effect = lower value 0.984 | locus YPR106W, strain ISR1, stronger effect = lower value 1 | locus YPR111W, strain DBF20, stronger effect = lower value 0.998 | strain NNK1, stronger effect = lower value 0.992 | strain TSCII, stronger effect = lower value 0.985
